Read-out in assay [1]: Interleukin-1 alpha (IL1a), IL1A (gene 3552)
The assay can be described thus: BSK_KF3CT_IL1a: BioMAP Diversity Plus: KF3CT Assay for Interleukin-1 alpha (IL1a) Biomarker Activity (AID 2283070). The settings on record: primary human keratinocytes with fibroblasts; actives raise or lower the signal. In outline: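 Chemicals were dosed onto co-cultured human keratinocytes and foreskin fibroblasts, IL-1a was quantified by ELISA at 24 h, and activity was fitted in both directions relative to DMSO controls.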

Read-out in assay [2]: TIMP metallopeptidase inhibitor 2 (TIMP2), TIMP2 (gene 7077)
The assay can be described thus: BSK_KF3CT_TIMP2: BioMAP Diversity Plus: KF3CT Assay for TIMP metallopeptidase inhibitor 2 (TIMP2) Biomarker Activity (AID 2283071). Particulars: primary human keratinocytes with fibroblasts; actives raise or lower the signal. The gist of the method: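 Human primary keratinocyte/foreskin fibroblast co-culture dosed with chemical and sampled at 24 h. TIMP-2 levels quantified by ELISA; bidirectional fitting against DMSO negative control as baseline.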

Read-out in assay [3]: Transforming growth factor beta 1 (TGFb1), TGFB1 (gene 7040)
Description: BSK_KF3CT_TGFb1: BioMAP Diversity Plus: KF3CT Assay for Transforming growth factor beta 1 (TGFb1) Biomarker Activity (AID 2283072). Particulars: primary human keratinocytes with fibroblasts; actives raise or lower the signal. The gist of the method:
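Human keratinocyte plus foreskin fibroblast primary co-culture, dosed with chemical for 24 h. TGF-b1 quantified by ELISA. Activity fitted bidirectionally against DMSO negative control as baseline.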

Read-out in assay [4]: C-C motif chemokine 2 (Homo sapiens) (UniProt P13500)
The assay can be described thus: BSK_KF3CT_MCP1: BioMAP Diversity Plus: KF3CT Assay for Monocyte Chemoattractant Protein 1 (MCP1/CCL2) Biomarker Activity (AID 2283073). Particulars: primary human keratinocytes with fibroblasts; actives raise or lower the signal. The gist of the method: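 ELISA read-out of MCP-1, 24 h post-dose, in primary human skin keratinocytes co-cultured with fibroblasts. Parallel SRB staining monitors cytotoxicity; changes fitted both directions relative to DMSO.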

Read-out in assay [5]: Matrix Metallopeptidase 9 (MMP9), MMP9 (gene 4318)
Description: BSK_KF3CT_MMP9: BioMAP Diversity Plus: KF3CT Assay for Matrix Metallopeptidase 9 (MMP9) Biomarker Activity (AID 2283074).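 As to AC50: MMP9 protein level quantified by ELISA in the co-culture.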 The settings on record: primary human keratinocytes with fibroblasts; actives raise or lower the signal. In outline:
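Human keratinocyte/foreskin fibroblast co-culture; compound added; 24 h; MMP-9 by ELISA; bidirectional fit vs DMSO baseline.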

Read-out in assay [6]: urokinase plasminogen activator (uPA), PLAU (gene 5328)
Description: BSK_KF3CT_uPA: BioMAP Diversity Plus: KF3CT Assay for urokinase plasminogen activator (uPA) Biomarker Activity (AID 2283075). The settings on record: primary human keratinocytes with fibroblasts; actives raise or lower the signal. In outline:
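ELISA readout of uPA, analyzed for signal gain or loss relative to DMSO, from a human primary keratinocyte–foreskin fibroblast co-culture measured 24 h after chemical treatment.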

Read-out in assay [7]: E-selectin (Homo sapiens) (UniProt P16581)
Description: BSK_LPS_Eselectin: BioMAP Diversity Plus: LPS Assay for Eselectin Biomarker Activity (AID 2283077). The settings on record: primary human HUVEC with PBMC; actives raise or lower the signal. In outline: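 E-selectin ELISA on LPS-stimulated endothelial cell/PBMC co-cultures, read 24 h post-treatment; gains and losses fitted against DMSO. Parallel SRB staining (0.1% SRB after 10% TCA fixation, 560 nm) flags overt cytotoxicity.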

Read-out in assay [8]: Interleukin-8 (IL8), CXCL8 (gene 3576)
The assay can be described thus: BSK_LPS_IL8: BioMAP Diversity Plus: LPS Assay for Interleukin-8 (IL8) Biomarker Activity (AID 2283078). The settings on record: primary human HUVEC with PBMC; actives raise or lower the signal. The gist of the method:
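ELISA read-out of IL-8 after 24 h chemical treatment of LPS-activated endothelial/PBMC human primary co-cultures. Changes either up or down relative to DMSO; overt cytotoxicity checked by sulforhodamine B staining in parallel wells.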

Assay [9] can be described thus: BSK_LPS_SRB: Viability Assessment in the BioMAP Diversity Plus: LPS Assay (AID 2283079).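 Also: total protein by sulforhodamine B absorbance as a cytotoxicity measure; measured one day after compound addition; fitted in both directions against DMSO so loss or gain of signal counts.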 Particulars: primary human HUVEC with PBMC. In outline: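 SRB viability endpoint: cells fixed with 10% TCA, stained with 0.1% SRB, read at 560 nm, 24 h post-dose. HUVEC/PBMC co-culture; signal change in either direction scored relative to DMSO.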

“And” between values parts separate entries of the source, which are not always exact repeats. Identical values can stand only once. The source made the active and inactive calls. The calls were made as follows: active = hit-call score of the fitted dose curve at least 0.9, where 1 is the maximum; inactive = score below 0.9.

Sequence of E-selectin (Homo sapiens) (P16581 whole entry, looked up): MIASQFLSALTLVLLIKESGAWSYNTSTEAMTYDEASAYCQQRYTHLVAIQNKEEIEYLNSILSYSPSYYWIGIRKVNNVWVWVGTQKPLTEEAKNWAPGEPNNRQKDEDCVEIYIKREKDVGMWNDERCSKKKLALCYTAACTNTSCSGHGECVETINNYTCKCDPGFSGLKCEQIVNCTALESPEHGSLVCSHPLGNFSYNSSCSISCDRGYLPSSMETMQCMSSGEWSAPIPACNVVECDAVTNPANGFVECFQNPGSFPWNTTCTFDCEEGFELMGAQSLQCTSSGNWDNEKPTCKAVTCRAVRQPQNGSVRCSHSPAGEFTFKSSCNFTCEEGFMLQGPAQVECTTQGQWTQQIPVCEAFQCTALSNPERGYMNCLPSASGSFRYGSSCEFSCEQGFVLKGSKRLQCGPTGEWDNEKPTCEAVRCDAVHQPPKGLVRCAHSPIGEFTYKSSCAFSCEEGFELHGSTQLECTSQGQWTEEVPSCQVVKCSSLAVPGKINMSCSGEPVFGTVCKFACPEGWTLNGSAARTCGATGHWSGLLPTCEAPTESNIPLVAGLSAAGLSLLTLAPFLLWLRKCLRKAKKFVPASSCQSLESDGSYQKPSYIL

On to `COC(=O)c1ccccc1CS(=O)(=O)NC(=O)Nc1nc(OC)cc(OC)n1`, for which the result in assay [1], in [2], in assay [3], in [4], in assay [5] and in assay [6] was inactive. The outcome in [7], in assay [8] and in [9] was inactive.
As a reminder, the AC50 is the concentration giving half of the maximal activity seen. On to `CC1(c2ccc(Oc3ccccc3)cc2)OC(=O)N(Nc2ccccc2)C1=O` (stereo not given), for which the outcome in [1], in assay [2], in assay [3], in [4], in assay [5] and in [6] was inactive. The AC50 is 20 µM (active) in assay [7], 20 µM (active) in assay [8] and 31 µM (active) in assay [9].
Regarding `O=C(Nc1ccccc1)Nc1cnns1`, the result in [1], in [2], in assay [3], in [4], in assay [5] and in assay [6] was inactive. In addition, the outcome in [7], in assay [8] and in assay [9] was inactive.
In the case of `CC(C)OC(=O)Nc1cccc(Cl)c1`, the outcome in [1], in [2], in assay [3], in assay [4], in assay [5] and in assay [6] was inactive. In addition, the result in [7] and in assay [8] was inactive. Besides, in [9], the AC50 was 3.97 µM (active).
In the case of `O=C1c2ccccc2C(=O)N1SC(Cl)(Cl)Cl`, the outcome in assay [1], in assay [2], in assay [3], in assay [4], in [5] and in [6] was inactive. Further, the outcome in [7] and in [8] was inactive. Further, the AC50 in assay [9] was 0.303 µM (active).
On to `COP(=S)(OC)Oc1ccc(SC)c(C)c1`, for which the outcome in assay [1], in [2], in assay [3], in assay [4], in assay [5] and in assay [6] was inactive. Also, the outcome in [7] and in [8] was inactive. The half-maximal activity concentration (AC50) in assay [9] was 30.6 µM (active).
`N#Cc1c(Cl)c(Cl)c(Cl)c(C#N)c1Cl`: the AC50 was 1.5 µM (active) in assay [1]; 1.89 µM (active) in [2]; 1.32 µM (active) in [3]; 1.79 µM (active) in assay [4]; 1.23 µM (active) in assay [5]; 1.66 µM (active) in [6]. For the same compound, the AC50 in [7] was 0.758 µM (active); in [8], 1.2 µM (active); in assay [9] it was 3.65 µM (active).
For the compound `CCCN(CCC)c1c([N+](=O)[O-])cc(C(F)(F)F)cc1[N+](=O)[O-]`, the result in [1], in assay [2], in assay [3], in assay [4], in assay [5] and in assay [6] was inactive. Besides, the result in assay [8] and in assay [9] was inactive. Further, the AC50 in assay [7] is 15.2 µM (active).
On to `O=[N+]([O-])/N=C1\NCCN1Cc1ccc(Cl)nc1`, for which the outcome in assay [1], in assay [2], in assay [3], in assay [4], in assay [5] and in assay [6] was inactive. In addition, the result in assay [7], in assay [8] and in assay [9] was inactive.
Take `Oc1ccc(Cl)cc1Cc1ccccc1`: the AC50 is 31.3 µM (active) [middle of 6 runs] in assay [7], 35.3 µM (active) [middle of 7 runs] in assay [8] and 29.3 µM (active) [middle of 7 runs] in [9].
Turning to `CCS(=O)(=O)c1cccnc1S(=O)(=O)NC(=O)Nc1nc(OC)cc(OC)n1`, the outcome in assay [1], in assay [2], in assay [3], in assay [5], in assay [6] and in assay [9] was inactive. In addition, the AC50 in [4] is 0.202 µM (active); in [7], 7.35 µM (active); in [8], 5.47 µM (active).
Consider `Oc1cc(Cl)ccc1Oc1ccc(Cl)cc1Cl`, for which the AC50 in assay [1] was 29.8 µM (active) [middle of 4 runs]; in [2], 30 µM (active) and 29.7 µM (active) and 20 µM (active); in assay [3], 18.5 µM (active) [middle of 4 runs]; in assay [4], 36.6 µM (active) [middle of 4 runs]; in assay [5], 15.2 µM (active) [middle of 4 runs]; in assay [6] it was 31 µM (active) [middle of 4 runs]. For the same compound, the AC50 was 15.6 µM (active) [middle of 4 runs] in [7]; 27.6 µM (active) [middle of 4 runs] in assay [8]; 17.1 µM (active) and 19.7 µM (active) and 18.7 µM (active) in [9].
Consider `CCC(C)Nc1c([N+](=O)[O-])cc(C(C)(C)C)cc1[N+](=O)[O-]` (stereo not given), for which the outcome in assay [1], in assay [2], in assay [3], in [4], in assay [5] and in assay [6] was inactive. In [8], the outcome was inactive. The AC50 is 14.6 µM (active) in assay [7] and 20 µM (active) in assay [9].
Consider `COC(=O)c1ccccc1S(=O)(=O)NC(=O)N(C)c1nc(C)nc(OC)n1`, for which the outcome in assay [1], in assay [2], in [3], in assay [4], in assay [5] and in assay [6] was inactive. For the same compound, the result in [7], in [8] and in assay [9] was inactive.
